For test [1], the target named is Paired box protein Pax-6 (Homo sapiens) (UniProt P26367). Description: ATG_Pax6_CIS: Attagene CIS-FACTORIAL HepG2 Assay for human Paired Box 6 (PAX6) (AID 2282956). As to conditions: HepG2 CIS-FACTORIAL PAX6 reporter transcription, RNA readout; actives raise or lower the signal. The procedure, abridged:
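Transient MRTU transfection of HepG2 → compound exposure 24 h → TriZol RNA, oligo(dT) RT → PCR, 6-FAM primer extension, HpaI cut → capillary electrophoresis; activity fitted both directions against DMSO.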

A short description of test [2]: ATG_PXRE_CIS: Attagene CIS-FACTORIAL HepG2 Assay for human Pregnane X Receptor Element (PXRE) (AID 2282957). The settings on record: HepG2 Attagene CIS-FACTORIAL PXRE reporter, mRNA; actives raise or lower the signal. The procedure, abridged:
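Cells: HepG2, transiently transfected reporter units under cis promoter control. Exposure: 24 h. Detection: reporter mRNA via RT-PCR/CE fluorescence; bidirectional fitting, DMSO-referenced.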

Test [3] in a line: ATG_PPRE_CIS: Attagene CIS-FACTORIAL HepG2 Assay for human Peroxisome Proliferator-activated Response Element (PPRE) (AID 2282958). As to conditions: HepG2 PPRE cis-element reporter, Attagene transcription factor profiling; actives raise or lower the signal. Summed up:
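Cells are first transfected transiently with the multiplexed reporter library, then dosed for 24 h. Total RNA is reverse-transcribed, amplified, fluorescently end-labeled and HpaI-cut before capillary electrophoresis; activity is fitted bidirectionally against DMSO controls.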

A short description of test [4]: ATG_RORE_CIS: Attagene CIS-FACTORIAL HepG2 Assay for human RAR-related Orphan Receptor Element (RORE) (AID 2282959). The settings on record: HepG2 Attagene cis-factorial RORE reporter, mRNA; actives raise or lower the signal. The procedure, abridged: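 Cells were HepG2 carrying transfected cis-regulated reporter constructs, dosed for 24 hours. Total RNA was reverse-transcribed and reporter cDNA amplified, fluorescently labeled and sized by capillary electrophoresis. Activity was fitted bidirectionally relative to DMSO.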

The nature of test [5]: ATG_Sox_CIS: Attagene CIS-FACTORIAL HepG2 Assay for human SRY-box transcription factor (SOX) (AID 2282960). As to conditions: HepG2 Attagene cis-factorial SOX reporter, mRNA; actives raise or lower the signal. The procedure, abridged: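 Transient MRTU transfection of HepG2; 24 h compound incubation; TriZol RNA, oligo(dT) RT, PCR, 6-FAM primer extension, HpaI cut, CE. Bidirectional fit, DMSO = baseline.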

The nature of test [6]: ATG_SREBP_CIS: Attagene CIS-FACTORIAL HepG2 Assay for human Sterol Regulatory Element Binding (SREBP) (AID 2282962). The settings on record: HepG2 Attagene cis-factorial SREBP reporter, mRNA; actives raise or lower the signal. Summed up:
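Transfected HepG2 (cis-regulated reporter library, endogenous TFs) → compound 24 h → total RNA → oligo(dT) RT → reporter-specific PCR → FAM primer extension, HpaI cut → CE fluorescence. Fit bidirectional vs DMSO.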

The target of test [7] is Signal transducer and activator of transcription 3 (Homo sapiens) (UniProt P40763). Put plainly: ATG_STAT3_CIS: Attagene CIS-FACTORIAL HepG2 Assay for human Signal Transducer and Activator of Transcription 3 (STAT3) (AID 2282963). As to conditions: HepG2, Attagene cis-factorial STAT3 reporter transcription; actives raise or lower the signal. Summed up:
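Values derive from bidirectional fits relative to DMSO of reporter mRNA levels, measured by RT-PCR with capillary electrophoresis, in HepG2 cells carrying transiently transfected cis-regulated reporter units and exposed 24 h.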

Test [8] in a line: ATG_TA_CIS: Attagene CIS-FACTORIAL HepG2 Assay for human TA Basal Promoter (AID 2282964). As to conditions: HepG2 Attagene CIS-factorial TA basal promoter reporter; actives raise or lower the signal. Summed up:
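HepG2 cells transiently transfected with multiplexed cis-promoter reporter units, dosed 24 h. Reporter mRNA measured by RT-PCR, 6-FAM labelling, HpaI digestion and capillary electrophoresis; bidirectional fit versus DMSO baseline, serving as background control.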

Test [9] in a line: ATG_TCF_b_cat_CIS: Attagene CIS-FACTORIAL HepG2 Assay for human T-Cell-Factor with beta-catenin (TCF/b-cat) (AID 2282965). The settings on record: HepG2 TCF/beta-catenin cis-reporter transcription, actives raise or lower the signal. Summed up: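 Cells of the HepG2 line carry transiently transfected reporter units whose promoters respond to endogenous factors. Twenty-four hours post-dosing, reporter mRNA induction is measured by fluorescent RT-PCR and capillary electrophoresis, with DMSO as baseline.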

Test [10] is described as follows: ATG_TAL_CIS: Attagene CIS-FACTORIAL HepG2 Assay for human TAL Basal Promoter (AID 2282966).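 Also: background control endpoint measuring basal TAL promoter reporter mRNA not a specific factor.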 As to conditions: HepG2 Attagene cis-factorial TAL promoter reporter; actives raise or lower the signal. Summed up:
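RT-PCR plus capillary electrophoresis quantifies reporter mRNA induction in transiently transfected HepG2 cells after 24 h chemical treatment. DMSO serves as negative control and baseline for bidirectional fitting.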

The nature of test [11]: ATG_TGFb_CIS: Attagene CIS-FACTORIAL HepG2 Assay for human Transforming Growth Factor (TGF) (AID 2282967). The settings on record: HepG2 Attagene CIS TGFb reporter, mRNA transcription; actives raise or lower the signal. The procedure, abridged:
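HepG2 cells transiently transfected with cis-promoter-driven multiplexed reporter units; 24 h compound exposure. Reporter mRNA measured by RT-PCR, 6-FAM labeling, HpaI digestion and capillary electrophoresis; bidirectional fit versus DMSO baseline.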

Test [12] can be described thus: ATG_VDRE_CIS: Attagene CIS-FACTORIAL HepG2 Assay for human Vitamin D Receptor Element (VDRE) (AID 2282968). As to conditions: HepG2 VDRE cis-reporter transcription, actives raise or lower the signal. Summed up:
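Cell-based multiplexed reporter format in human liver HepG2 cells, 24 h post-dose. Fluorescence from capillary electrophoresis of reporter cDNA gives the signal, with DMSO as negative control and baseline.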

Test [13] addresses Estrogen receptor (Homo sapiens) (UniProt P03372). Description: ATG_ERa_TRANS: Attagene TRANS-FACTORIAL HepG2 Assay for human Estrogen Receptor alpha (ERa) (AID 2282970; active = hit-call score of the fitted dose curve at least 0.9, where 1 is the maximum). The settings on record: HepG2 Attagene TRANS ERa GAL4 reporter, mRNA. The procedure, abridged: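 Cells: HepG2, transiently transfected. Construct: GAL4-UAS reporter units regulated by exogenous NR-Gal4 chimeras. Time: 24 h. Detection: reporter mRNA by RT-PCR, capillary electrophoresis, fluorescence. Baseline: DMSO, upward fitting.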

Test [14] concerns the target X-box-binding protein 1 (Homo sapiens) (UniProt P17861). Description: ATG_Xbp1_CIS: Attagene CIS-FACTORIAL HepG2 Assay for human X-box Binding Protein 1 (XBP1) (AID 2282972). The settings on record: HepG2 XBP1 cis-element reporter, Attagene multiplex; actives raise or lower the signal. Summed up: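 HepG2, transient MRTU transfection (cis-promoter driven), 24 h compound exposure. Total RNA → oligo(dT) RT → PCR → 6-FAM labeling → HpaI cut → CE. Bidirectional fit vs DMSO.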

A short description of test [15]: ATG_GAL4_TRANS: Attagene TRANS-FACTORIAL HepG2 Assay for GAL4 (Internal Marker) (AID 2282976; active = hit-call score of the fitted dose curve at least 0.9, where 1 is the maximum). As to conditions: HepG2 Attagene TRANS GAL4 internal marker reporter. The procedure, abridged: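 In transfected human HepG2 liver cells dosed 24 h, GAL4 reporter mRNA serves as a baseline marker. Detection by RT-PCR with fluorescent capillary electrophoresis, activity fitted upward relative to DMSO.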

Test [16] has as its target Transcription factor Sp1 (Homo sapiens) (UniProt P08047). Description: ATG_Sp1_CIS: Attagene CIS-FACTORIAL HepG2 Assay for human Specificity Protein 1 (Sp1) (AID 2282961). The settings on record: HepG2 Sp1 cis-reporter transcription, actives raise or lower the signal. The procedure, abridged: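 Endogenous Sp1 activity was gauged in human liver HepG2 cells bearing transfected reporter units under a cis-regulating promoter. After 24 h dosing, reporter mRNA was quantified by RT-PCR with capillary electrophoresis, and activity fitted bidirectionally versus DMSO.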

The target of test [17] is Nuclear receptor subfamily 1 group I member 3 (Homo sapiens) (UniProt Q14994). Description: ATG_CAR_TRANS: Attagene TRANS-FACTORIAL HepG2 Assay for human Constitutive Androstane Receptor (CAR) (AID 2282969; active = hit-call score of the fitted dose curve at least 0.9, where 1 is the maximum;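 also: activators raise reporter mRNA above DMSO so AC50 marks induction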). As to conditions: HepG2 Attagene TRANS-FACTORIAL CAR reporter. Summed up:
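HepG2 cells transiently transfected with GAL4-UAS reporter units; TRANS format reads activity of exogenous chimeric NR-Gal4 protein. After 24 h dosing, reporter mRNA quantified by RT-PCR, 6-FAM labelling and capillary electrophoresis; gain of signal fitted against DMSO.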

Test [18] in a line: ATG_M_19_TRANS: Attagene TRANS-FACTORIAL HepG2 Assay for M19 Transcription Factor (Internal Marker) (AID 2282974; active = hit-call score of the fitted dose curve at least 0.9, where 1 is the maximum). As to conditions: HepG2 Attagene TRANS-FACTORIAL M19 internal marker reporter. The procedure, abridged: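 Cells: human HepG2, transiently transfected with multiplexed reporter transcription units. Exposure: 24 h. Detection: RT-PCR of reporter mRNA with capillary electrophoresis. Analysis: gain-of-signal vs DMSO.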

For test [19], the target named is Steroid hormone receptor ERR1 (Homo sapiens) (UniProt P11474). Put plainly: ATG_ERRa_TRANS: Attagene TRANS-FACTORIAL HepG2 Assay for human Estrogen-Related Receptor alpha (ERRa) (AID 2282971; active = hit-call score of the fitted dose curve at least 0.9, where 1 is the maximum). As to conditions: HepG2 Attagene TRANS reporter, ERRa transactivation. Summed up: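 Reporter transcripts from ERRa-Gal4 chimera activity measured in transiently transfected human HepG2 cells 24 hours after dosing, using RT-PCR with 6-FAM primer extension, HpaI digestion and capillary electrophoresis; DMSO is baseline.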

For test [20], the target named is Estrogen-related receptor gamma (Homo sapiens) (UniProt P62508). Put plainly: ATG_ERRg_TRANS: Attagene TRANS-FACTORIAL HepG2 Assay for human Estrogen-Related Receptor gamma (ERRg) (AID 2282977; active = hit-call score of the fitted dose curve at least 0.9, where 1 is the maximum;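 also: hits increase reporter signal over DMSO so potencies reflect activators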). As to conditions: HepG2 Attagene TRANS reporter, ERRg transactivation. Summed up:
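HepG2 cells transiently transfected with multiplexed GAL4-UAS reporter units and chimeric NR-Gal4 constructs were exposed to test chemicals for 24 h. Reporter mRNA was measured by RT-PCR, 6-FAM primer extension, HpaI digestion and capillary electrophoresis; gain-of-signal versus DMSO.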

Results filed as inconclusive are left out. Calls of active or inactive are those of the source. The calls were made as follows, unless noted: active = hit-call score of the fitted dose curve at least 0.9, where 1 is the maximum; inactive = score below 0.9.

Sequence of Paired box protein Pax-6 (Homo sapiens) (P26367 whole entry, looked up): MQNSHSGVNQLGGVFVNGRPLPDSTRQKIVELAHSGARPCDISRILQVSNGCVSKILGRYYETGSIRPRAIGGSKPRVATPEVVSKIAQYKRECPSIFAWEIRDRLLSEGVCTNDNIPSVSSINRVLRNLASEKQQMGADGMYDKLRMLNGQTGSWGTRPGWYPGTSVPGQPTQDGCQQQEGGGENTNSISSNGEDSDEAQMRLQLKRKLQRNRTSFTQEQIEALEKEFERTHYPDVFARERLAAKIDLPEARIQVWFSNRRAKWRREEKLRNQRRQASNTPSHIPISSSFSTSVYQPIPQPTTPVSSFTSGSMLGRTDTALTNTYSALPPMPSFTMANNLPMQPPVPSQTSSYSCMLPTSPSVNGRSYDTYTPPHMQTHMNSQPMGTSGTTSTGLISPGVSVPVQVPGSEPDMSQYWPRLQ
Sequence of Signal transducer and activator of transcription 3 (Homo sapiens) (P40763 whole entry, looked up): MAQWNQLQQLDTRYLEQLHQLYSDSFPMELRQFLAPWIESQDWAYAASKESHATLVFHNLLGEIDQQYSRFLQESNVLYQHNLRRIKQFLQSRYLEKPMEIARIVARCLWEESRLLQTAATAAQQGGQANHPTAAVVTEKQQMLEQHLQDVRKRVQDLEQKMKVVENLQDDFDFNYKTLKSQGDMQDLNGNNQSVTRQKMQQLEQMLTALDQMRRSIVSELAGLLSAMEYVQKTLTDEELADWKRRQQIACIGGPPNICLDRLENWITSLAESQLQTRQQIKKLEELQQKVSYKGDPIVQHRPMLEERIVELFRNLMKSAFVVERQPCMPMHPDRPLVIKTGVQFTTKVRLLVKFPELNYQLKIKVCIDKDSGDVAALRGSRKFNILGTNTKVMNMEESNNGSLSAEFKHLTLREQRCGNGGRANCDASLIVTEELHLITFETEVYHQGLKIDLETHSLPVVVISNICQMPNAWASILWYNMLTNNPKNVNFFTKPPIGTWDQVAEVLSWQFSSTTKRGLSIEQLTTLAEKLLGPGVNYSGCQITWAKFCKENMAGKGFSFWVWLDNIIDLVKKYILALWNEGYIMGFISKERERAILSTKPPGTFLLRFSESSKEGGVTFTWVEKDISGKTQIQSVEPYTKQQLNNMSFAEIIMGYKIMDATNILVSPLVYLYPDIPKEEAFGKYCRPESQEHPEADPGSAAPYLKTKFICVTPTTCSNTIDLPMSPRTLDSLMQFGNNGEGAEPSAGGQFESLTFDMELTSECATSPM
Sequence of X-box-binding protein 1 (Homo sapiens) (P17861 whole entry, looked up): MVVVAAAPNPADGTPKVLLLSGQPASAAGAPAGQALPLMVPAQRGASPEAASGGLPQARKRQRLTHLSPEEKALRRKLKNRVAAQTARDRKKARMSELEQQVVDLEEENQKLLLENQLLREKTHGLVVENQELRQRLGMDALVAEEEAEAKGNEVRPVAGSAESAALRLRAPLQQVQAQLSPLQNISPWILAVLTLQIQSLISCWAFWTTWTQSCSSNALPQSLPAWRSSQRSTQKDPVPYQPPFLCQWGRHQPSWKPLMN
Sequence of Transcription factor Sp1 (Homo sapiens) (P08047 whole entry, looked up): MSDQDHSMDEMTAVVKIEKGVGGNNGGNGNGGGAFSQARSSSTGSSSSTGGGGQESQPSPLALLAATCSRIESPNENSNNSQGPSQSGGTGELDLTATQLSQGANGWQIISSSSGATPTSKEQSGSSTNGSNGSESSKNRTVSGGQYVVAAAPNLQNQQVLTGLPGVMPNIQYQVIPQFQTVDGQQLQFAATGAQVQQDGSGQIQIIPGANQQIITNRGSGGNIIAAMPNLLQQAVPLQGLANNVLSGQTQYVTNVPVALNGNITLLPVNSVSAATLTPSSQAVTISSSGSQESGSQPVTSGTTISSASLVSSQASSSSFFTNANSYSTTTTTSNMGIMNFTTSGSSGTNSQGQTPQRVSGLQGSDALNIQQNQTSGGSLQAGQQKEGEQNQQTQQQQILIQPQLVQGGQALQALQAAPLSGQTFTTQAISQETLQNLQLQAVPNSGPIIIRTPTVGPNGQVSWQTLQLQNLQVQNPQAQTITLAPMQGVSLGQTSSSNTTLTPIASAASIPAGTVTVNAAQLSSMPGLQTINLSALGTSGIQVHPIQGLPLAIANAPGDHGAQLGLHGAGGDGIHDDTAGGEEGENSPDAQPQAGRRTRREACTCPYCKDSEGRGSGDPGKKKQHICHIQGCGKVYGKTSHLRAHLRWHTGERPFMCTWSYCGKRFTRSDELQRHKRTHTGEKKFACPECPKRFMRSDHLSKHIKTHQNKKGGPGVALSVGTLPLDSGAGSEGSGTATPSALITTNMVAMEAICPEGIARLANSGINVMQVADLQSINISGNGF
Sequence of Estrogen receptor (Homo sapiens) (P03372 whole entry, looked up, the tested form may be a part): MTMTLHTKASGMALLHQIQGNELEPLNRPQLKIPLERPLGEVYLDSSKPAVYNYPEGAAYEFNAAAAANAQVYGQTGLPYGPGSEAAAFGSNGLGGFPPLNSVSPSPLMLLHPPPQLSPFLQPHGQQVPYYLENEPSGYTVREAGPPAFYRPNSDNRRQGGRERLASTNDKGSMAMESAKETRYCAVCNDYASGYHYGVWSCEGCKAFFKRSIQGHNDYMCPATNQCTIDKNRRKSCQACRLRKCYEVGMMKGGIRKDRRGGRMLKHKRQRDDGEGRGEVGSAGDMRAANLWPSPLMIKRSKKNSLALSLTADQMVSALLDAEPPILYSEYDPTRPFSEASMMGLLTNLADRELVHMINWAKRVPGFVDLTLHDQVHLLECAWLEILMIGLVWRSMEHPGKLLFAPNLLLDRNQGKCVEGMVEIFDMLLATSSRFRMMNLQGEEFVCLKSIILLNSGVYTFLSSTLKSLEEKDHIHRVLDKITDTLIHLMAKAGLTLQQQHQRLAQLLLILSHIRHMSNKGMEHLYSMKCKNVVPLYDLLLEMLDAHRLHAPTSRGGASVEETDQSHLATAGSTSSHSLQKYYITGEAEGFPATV
Sequence of Nuclear receptor subfamily 1 group I member 3 (Homo sapiens) (Q14994 whole entry, looked up, the tested form may be a part): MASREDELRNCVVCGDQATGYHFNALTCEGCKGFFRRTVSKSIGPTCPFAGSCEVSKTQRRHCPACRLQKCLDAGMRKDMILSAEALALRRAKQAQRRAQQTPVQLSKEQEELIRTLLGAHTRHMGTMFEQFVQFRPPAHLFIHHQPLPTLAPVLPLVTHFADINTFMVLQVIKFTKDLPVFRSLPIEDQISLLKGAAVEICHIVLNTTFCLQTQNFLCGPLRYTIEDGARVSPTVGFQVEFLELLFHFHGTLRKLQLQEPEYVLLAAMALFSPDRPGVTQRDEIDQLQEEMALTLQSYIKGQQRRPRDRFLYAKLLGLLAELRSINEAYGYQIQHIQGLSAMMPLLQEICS
Sequence of Steroid hormone receptor ERR1 (Homo sapiens) (P11474 whole entry, looked up, the tested form may be a part): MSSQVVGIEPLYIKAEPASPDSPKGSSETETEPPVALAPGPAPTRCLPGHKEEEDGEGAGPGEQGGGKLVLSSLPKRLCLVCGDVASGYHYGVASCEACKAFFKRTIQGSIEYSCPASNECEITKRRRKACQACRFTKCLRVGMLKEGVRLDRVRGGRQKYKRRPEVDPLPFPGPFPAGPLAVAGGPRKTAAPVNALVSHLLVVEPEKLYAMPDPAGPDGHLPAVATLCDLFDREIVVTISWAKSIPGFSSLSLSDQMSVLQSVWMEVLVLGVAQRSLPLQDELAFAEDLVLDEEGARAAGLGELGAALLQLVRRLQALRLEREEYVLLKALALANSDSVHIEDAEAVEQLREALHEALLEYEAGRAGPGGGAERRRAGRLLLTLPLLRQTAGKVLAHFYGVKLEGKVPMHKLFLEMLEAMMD
Sequence of Estrogen-related receptor gamma (Homo sapiens) (P62508 whole entry, looked up, the tested form may be a part): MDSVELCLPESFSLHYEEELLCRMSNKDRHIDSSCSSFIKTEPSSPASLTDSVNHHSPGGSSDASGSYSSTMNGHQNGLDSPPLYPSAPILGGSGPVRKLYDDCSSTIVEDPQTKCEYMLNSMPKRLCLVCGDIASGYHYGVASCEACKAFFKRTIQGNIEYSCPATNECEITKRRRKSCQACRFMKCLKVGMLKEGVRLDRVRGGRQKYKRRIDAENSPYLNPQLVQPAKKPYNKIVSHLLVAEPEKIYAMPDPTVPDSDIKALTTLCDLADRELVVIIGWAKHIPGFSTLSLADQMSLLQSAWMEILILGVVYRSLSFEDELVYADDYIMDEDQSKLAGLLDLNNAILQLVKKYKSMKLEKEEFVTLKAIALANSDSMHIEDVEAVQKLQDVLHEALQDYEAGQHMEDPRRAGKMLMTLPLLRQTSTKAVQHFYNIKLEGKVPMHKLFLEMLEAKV

Broadly, the AC50 is the concentration giving half of the maximal activity seen. Regarding `O=[N+]([O-])c1ccc(CO)cc1`, the molecule was called inactive in [1], in test [3], in test [4], in [5], in test [6] and in test [7]. Also, the call in [8], in test [9], in test [10], in test [11], in test [12] and in test [13] was inactive. For the same molecule, the outcome in test [14] and in [15] was inactive. Also, in [2], the AC50 was 5.54 µM (active).
In the case of `CCCCCCCCCCCCCCCCCC#N`, the call in test [1], in test [2], in test [3], in [4], in test [5] and in test [16] was inactive. The call in test [7], in [8], in test [9], in test [11], in [17] and in [13] was inactive. For the same molecule, the result in [14] and in [15] was inactive.
Regarding `CCCCCCCCCCOS(=O)(=O)O`, the molecule was called inactive in test [1], in [2], in [5], in test [6], in test [7] and in test [8]. In addition, the molecule was called inactive in [9], in test [10], in test [11], in test [17], in test [13] and in test [14]. The result in test [18] was inactive. Further, the values for the AC50 in test [3] and in test [4] were 13.4 µM (active) and 55 µM (active), respectively.
Consider `O=C(Oc1ccccc1)c1ccc2ccccc2c1O`, for which the molecule was called inactive in [1], in [5], in [16], in [17], in [13] and in test [19]. Besides, the AC50 in [2] is 21.5 µM (active); in [3], 41.6 µM (active); in [4], 34.3 µM (active); in test [7], 26.1 µM (active); in [8], 54.9 µM (active); in [11] it was 49 µM (active). The AC50 in test [12] is 26.4 µM (active); in test [14], 38.6 µM (active).
Turning to `O=C(OCC1CCC2OC2C1)C1CCC2OC2C1` (configuration not stated), the outcome in [1], in test [2], in [3], in test [4], in [5] and in [6] was inactive. Moreover, the call in [7], in test [8], in test [9], in test [10], in test [11] and in test [12] was inactive. The call in test [17] and in test [14] was inactive.
For the molecule `O=S1(=O)OC(c2ccc(O)cc2)(c2ccc(O)cc2)c2ccccc21`, the result in test [1], in [3], in test [4], in test [5], in test [16] and in test [8] was inactive. In addition, the call in test [9], in [10], in [11], in test [12], in test [14] and in [18] was inactive. The result in [20] was inactive. Further, the AC50 in test [2] is 13.9 µM (active); in [13] it was 23.2 µM (active).
As to `FC(F)(F)C(=NOCC1OCCO1)c1ccc(Cl)cc1`, the molecule was called inactive in test [1], in test [4], in [5], in test [6], in test [7] and in test [8]. Moreover, the molecule was called inactive in test [9], in test [10], in [11], in test [17], in [13] and in test [14]. Also, the outcome in test [18] was inactive. The AC50 in test [2] was 12.1 µM (active); in [3] it was 130 µM (active).
Regarding `O=CC1CC1`, the outcome in test [1], in [2], in [3], in test [4], in [5] and in test [6] was inactive. In addition, the outcome in test [7], in test [8], in test [9], in test [10], in test [11] and in test [12] was inactive. The outcome in [14], in test [18] and in test [15] was inactive.
